# CRFBP-R2 agonist – CRF-BP/CRF-R2 complex agonism; 350,000 tested, 0.46% active; activation, % at 13.2 µM; HEK293 CRF-R2/CRF-BP, calcium dye fluorescence (FLIPR); percent of saturating CRF peptide response;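 active = activation of at least 50%, plus an integration ratio under a set limit after plate pattern correction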;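 also: plate controls were neutral control wells without compound for no effect and CRF at EC100 for full effect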
# CRFR2-BP antag – blocks CRF-induced signaling of the CRF-BP/CRF-R2 complex | AID 588475 | HEK293 CRF-R2/CRF-BP, CRF-induced calcium fluorescence | 350,000 tested, 0.59% active | inhibition, % at 11.8 µM;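 active = inhibition of the ligand-induced calcium signal above about 50% at the single tested concentration, limit read from the data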
# RTF Ca sens inh – cardiac RTF calcium desensitization; 340,000 tested, 0.12% active; inhibition, % at 7.15 µM; P19429+P45379; IANBD-labeled cardiac RTF, Ca2+ fluorescence; AID 493244;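 active = inhibition above the mean inhibition of all tested compounds plus 3 SD, cut at about 17% in these data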;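 also: assay run at fixed EC70 calcium of 1.6 mM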
# RTF Ca sens act – increases calcium sensitivity of human cardiac regulated thin filaments | P19429+P45379 | IANBD-labeled TnC RTF fluorescence at EC20 calcium; 0% EC20 calcium, 100% full calcium | activation, % at 7.2 µM | 340,000 tested, 0.24% active | AID 493008;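 active = activation above the mean over all tested compounds plus 3 SD, cut at about 30% in these data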;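 also: rise in fluorescence read as greater calcium sensitivity of cardiac thin filaments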
# The depositor's hits bear a star; nt = not tested or not shown; ! = not confirmed by another sample. Most compounds without a hit are left out; they make up all but 1.3% or so of the library.
SMILES,CRFBP-R2 agonist,CRFR2-BP antag,RTF Ca sens inh,RTF Ca sens act
Cc1cc(-c2cccs2)c2c(N)c(C(=O)c3ccc4c(c3)OCO4)sc2n1,109*,-197,-20,10
NC(=O)c1c(NC(=O)C2c3ccccc3Oc3ccccc32)sc2c1CCCCC2,3,-2,3,1
CC(NC(=O)Nc1nnc(C(F)(F)F)s1)(C(F)(F)F)C(F)(F)F,59*,28,3,0
Nc1ccc(O)c2c1C(=O)c1ccccc1C2=O,4,1,-10,1
CCC1(c2ccccc2)NC(=O)N(CC(=O)NCc2ccc(C)cc2)C1=O (stereo not given),-1,1,0,-1
Cc1ccc(S(=O)(=O)CCC(=O)Nc2cc(Cl)ccc2-n2cncn2)cc1,0,50*,-8,-7
CC(NC(=O)COC(=O)/C=C/c1ccc(Cl)cc1)c1ccccc1 (stereo not given),0,-23,-10,-3
CCc1ccc(S(=O)(=O)N2CCN(c3ncccn3)CC2)cc1,0,13,0,0
CC(C)N(C(=O)[C@H]1C[C@H](CC(=O)NCc2ccco2)C(=O)N2CCc3c([nH]c4cc(CCC(=O)N(C)C)ccc34)[C@]12C)C(C)C,-3,60*,-5,-6
Cc1cc(-n2cnc(-c3cn[nH]c3C)n2)no1,3,2,0,-1
CCCCN(C)CCNC(=O)CN1C(=O)CSc2ccc(S(=O)(=O)N3CCCC3)cc21,0,-5,3,0
COc1ccc(C(=O)N/C(=C\c2ccc(SC)cc2)C(=O)NCCCn2ccnc2)cc1OC,-1,-1,-7,-3
Cc1ccc(N2C(=O)c3sc4nnc(C)c(=O)n4c3C2=O)cc1,-1,52*,-8,2
COc1nc2ccccc2nc1CCC(=O)O,-2,-14,-9,-2
CC(CNC(=O)c1ccc(NC2=NC3CS(=O)(=O)CC3S2)cc1)c1ccccc1 (stereo not given),50*,-122,-6,2
COc1ccc(O)c(C(=O)c2cc(C#N)c(=O)n(-c3c(C)n(C)n(-c4ccccc4)c3=O)c2)c1,86*,-5,-17,11
CC(C)(C)C(=O)Nc1sc2c(c1C#N)CCN(Cc1ccccc1)C2,162*,-146,-14,12
Cc1nc(Br)c(Br)c(C)c1Br,-1,0,-7,9
CN1CC=C2C(C#N)=C(N)C(C#N)(C#N)[C@H](c3cccs3)[C@H]2C1,53*,-67,-86,41*
CCOC(=O)C1CCN(c2cc3c(cc2NC(=O)c2ccccc2Br)n(C)c(=O)n3C)CC1,-5,-3,-5,-3
COC(=O)c1sc(-c2ccc(C(C)(C)C)cc2)cc1NC(=O)CSCC(=O)O,1,54*,-1,-1
Cc1cc(C(F)(F)F)c(C#N)c(SCC(=O)Nc2nc3ccccc3s2)n1,80*,-164,-11,10
CN(C)c1ccc(N=Cc2nc(-c3ccccc3)oc2O)cc1,161*,-172,-24,45*
CCOC(=O)C1=NN(C(=O)Cc2ccccc2)C(O)(c2ccc(Cl)cc2)C1 (stereo not given),-2,-26,-4,2
COc1ccc(N2C(=O)CSC23C(=O)N2c4c(cccc43)C(C)=CC2(C)C)cc1 (stereo not given),-6,84*,0,11
SMILES,CRFBP-R2 agonist,CRFR2-BP antag,RTF Ca sens inh,RTF Ca sens act
Cc1onc(-c2ccccc2)c1C(=O)NNC(=S)NC(=O)c1ccc(Br)cc1,150*,-39,1,1
Cc1cc(NC(=O)Cc2ccccc2)ccc1NC(=O)c1cccs1,-3,57*,-16,3
COc1ccc(S(=O)(=O)Nc2c(C)n(C)n(-c3ccccc3)c2=O)cc1C(=O)O,2,51*,-10,0
COc1ccc(C(=O)N(c2ccccc2)C2C=CS(=O)(=O)C2)cc1 (stereo not given),-1,52*,4,-4
CSCCC(NC(=O)c1ccco1)C(=O)Nc1ccc(C)c(S(=O)(=O)N2CCOCC2)c1 (stereo not given),0,11,0,2
CCOc1cc2c(cc1/C=C/c1noc(C)c1[N+](=O)[O-])OC(C)C2 (stereo not given),193*,-218,-26,22
O=C1NC(=S)N/C1=C\c1ccccc1OCc1ccc(C(=O)O)cc1,1,-6,-11,-2
CCOC(=O)c1ccc(N=c2sc(C(=O)OC)cc(=O)n2CCCN2CCOCC2)cc1,-2,57*!,1,-3
O=C(c1ccc(COc2ccccc2Cl)o1)N1CCN(Cc2ccc3c(c2)OCO3)CC1,1,60*!,-1,-5
O=C(CCCc1ccccc1)NCCS(=O)(=O)N1CCN(c2ccc(F)cc2)CC1,4,30,2,-5
COc1ccc2c(c1OC)C(=O)N1c3cccc(Cl)c3C(=O)OC21 (stereo not given),-2,-4,-9,-1
